The values that follow come from PubChem BioAssay (EPA / NIEHS).

Some structures have more than one record in an assay (separate samples or runs), and their calls can disagree. Calls of active or inactive are those of the source. How the source made its calls: active means hit-call score of the fitted dose curve at least 0.9, where 1 is the maximum; inactive means score below 0.9.

For orientation: AC50 means the midpoint of the concentration-response curve, whichever way the signal moves.

Read-out in the experiment: Matrix Metallopeptidase 9 (MMP9), MMP9 (gene 4318)
Briefly: BSK_BE3C_MMP9: BioMAP Diversity Plus: BE3C Assay for Matrix Metallopeptidase 9 (MMP9) Biomarker Activity (AID 2284283). The following applies: primary human bronchial epithelial cells. On the procedure: BSK_BE3C is a cell-based, multiplexed-readout assay that uses bronchial epithelial cell, a human lung primary cell, with measurements taken at 24 hours after chemical dosing in a 96-well plate.BSK_BE3C_MMP9 is an assay component measured in the BSK_BE3C assay. It measures MMP-9 antibody related to regulation of gene expression using ELISA technology.Data from the assay component BSK_BE3C_MMP9 was analyzed at the endpoint, BSK_BE3C_MMP9, in the positive analysis fitting direction relative to DMSO as the negative control and baseline of activity. Using a type of binding reporter, gain or loss-of-signal activity can be used to understand protein changes. To generalize the intended target to other relatable targets, this assay endpoint is annotated to the 'protease' intended target family, where the subfamily is 'matrix metalloproteinase'.
The levels of cell surface (or secreted, indicated by the prefix "s") biomarker endpoints were measured by ELISA. Overt cytotoxicity to cells in confluent adherent cultures (all systems other than the BT system) was assessed by measuring total protein levels using sulforhodamine B (SRB) staining in parallel cultures at the time of biomarker measurements, indicated as SRB endpoints. For proliferation assays for adherent cell types, individual cell types are cultured at sub-confluence and relative cell numbers quantified by SRB staining at time points optimized for each system (48 h: 3C and CASM3C systems; 72 h: BT and HDF3CGF systems; 96 h: SAg system). SRB was performed by staining cells with 0.1% SRB after fixation with 10% TCA and reading wells at 560 nm.Viability and proliferation of PBMC (T cells) was quantified by Alamar Blue reduction for the SAg and BT systems. For PBMC viability (referred to as PBMC Cytotoxicity within the assay endpoint names), cells were plated (75,000/well in a 96-well plate) and then chemical samples added for 1 h before addition of activators, SEB and TSST-1 (20 ng/mL final concentration each). Cells were incubated for 90 h. Then, Alamar Blue (20 uL/well) (Invitrogen, Cat DAL1100) was added for 6 h, and the plates were read with a fluorescence microplate reader at 546/580 nm (excitation/emission). For PBMC proliferation, cells were plated and activated as above but incubated for only 16 h prior to addition of Alamar Blue. Plates were read after 6 h.
For `OCC(F)(F)OC(F)(F)C(F)(F)OC(F)(F)C(F)(F)OC(F)(F)F`, the outcome was inactive.

As for `O=S(=O)(F)C(F)(F)C(F)(F)C(F)(F)C(F)(F)C(F)(F)C(F)(F)C(F)(F)C(F)(F)F`, the outcome was inactive.

For `COC(=O)C(F)(F)C(F)(F)OC(F)(C(F)(F)F)C(F)(F)OC(F)=C(F)F` (stereo unspecified), the result was inactive.

On to `O=C(O)C(F)(F)C(F)(F)C(=O)O`, for which the result was inactive.

On to `OCC(F)(F)OC(F)(F)C(F)(F)OC(F)(F)CO`, for which the result was inactive.

Take `FC(F)(F)C(F)(C(F)(F)F)C(F)(F)C(F)(F)CC1CO1` (stereo unspecified): the outcome was inactive.

Consider `OCC(F)(F)OC(F)(F)C(F)(F)OC(F)(F)C(F)(F)OC(F)(F)CO`, for which the outcome was inactive.

For the molecule `O=C(O)C(F)(OC(F)(F)C(F)(F)C(F)(F)F)C(F)(F)F` (stereo unspecified), the result was inactive and the AC50 was 1450 nM (active).

On to `O=C(O)C(F)(F)OC(F)(F)C(F)(F)OC(F)(F)C(=O)O`, for which the result was inactive.

In the case of `O=C(O)C=CC(F)(C(F)(F)F)C(F)(F)F`, the result was inactive.

Regarding `COP(=O)(CCC(=O)NCO)OC`, the result was inactive.

With `NC(=O)C(F)(F)C(F)(F)F`, the outcome was inactive.

Consider `CC(O)C(F)(F)C(F)(F)F` (stereo unspecified), for which the outcome was inactive.

Consider `C=CC(=O)OCC(F)(F)C(F)F`, for which the result was inactive.

In the case of `O=C(O)C(F)(F)OC(F)(F)C(F)(F)OC(F)(F)F`, the result was inactive.
